Compound activity from PubChem BioAssay.
The full list was thinned out, with hits kept by preference.
VACV mCherry inh – qHTS for Stage-Specific Inhibitors of Vaccinia Orthopoxvirus: mCherry Reporter Primary qHTS. Vaccinia virus mCherry reporter infection, fluorescence. Potency, µM (highest dose often 36.5 µM), actives largely listed as inhibitors. actives 0.63% (n = 310,000); calls by dose curve; tested in A549 cells; also: nearly all actives have a fitted effect of over 35% in size
Vaccinia Venus – qHTS for Stage-Specific Inhibitors of Vaccinia Orthopoxvirus: Venus Reporter Primary qHTS | Vaccinia virus Venus reporter expression, fluorescence | Potency, µM (top dose mostly 36.5 µM), usual class: inhibitors | actives 0.46% (n = 330,000); calls by dose curve; tested in A549 cells; also: nearly all actives have a fitted effect of over 30% in size
Lassa entry inh – qHTS for Inhibitors of binding or entry into cells for Lassa Virus; Potency, µM (doses to about 37.9 µM), most hits filed as inhibitors; AID 540256, 2011; actives 1.2% (n = 300,000); Lassa virus pseudotype entry inhibition, cell reporter; calls by dose curve; tested in HEK293 cells; also: nearly all actives have a fitted effect of over 50% in size
MARV entry inh – qHTS for inhibitors of binding or entry into cells for Marburg Virus. actives 1.8% (n = 300,000). Marburg virus pseudotyped entry inhibition, cell reporter. Potency, µM (doses to about 37.8 µM), most hits filed as inhibitors; calls by dose curve; tested in HEK293 cells
Shiga toxin inh – A qHTS for Small Molecule Inhibitors of Shiga Toxin; AID 2315, 2010; inhibition, % at 38.7 µM; actives 9.2% (n = 290,000); Vero cells, Shiga toxin protein synthesis inhibition reporter; in the data active = inhibition mostly above about 28%, no sharp cut-off; inactive = mostly below about 43%
Cycloheximide cs – Cycloheximide Counterscreen for Small Molecule Inhibitors of Shiga Toxin | cell reporter, cycloheximide protein synthesis inhibition counterscreen | max response, % | actives 12% (n = 300,000); in the data active = max response mostly above about 13%, no sharp cut-off; inactive = mostly below about 14%; also: read at 38.3 µM for the half of the compounds with a filed dose
A number is an active result; 0 = inactive; ? = inconclusive; - = no result shown; + = active, no number; ! = not active in a repeat; [ ] = another dose, or the depositor's remark.

SMILES	VACV mCherry inh	Vaccinia Venus	Lassa entry inh	MARV entry inh	Shiga toxin inh	Cycloheximide cs
O=C(NNc1nc(-c2ccc(Br)cc2)cs1)c1ccco1	-	-	-	-	81	31
Cc1occc1C(=O)N/N=C/c1c(O)ccc2ccccc12	1.8µM	?	?	3.5µM	90	36
CCOC(=O)Cn1nc(C)c(-c2ccccc2)c1N	-	-	0	0	0	0
CC1CCN(CC(C)OC(=O)c2ccc3c(c2)OCCO3)CC1 (stereo not given)	-	-	-	-	0	22.7
CC(C)N(C(=O)[C@H]1C[C@H](CC(=O)NCCCN(C)C)C(=O)N2CCc3c([nH]c4cc(-c5ccco5)ccc34)[C@]12C)C(C)C	10µM	?	-	-	-	-
Cc1ccc(NC(=O)C(NC2CCCc3ccccc32)c2ccccc2)c([N+](=O)[O-])c1 (stereo not given)	0	0	0	?	+	22.3
Nc1ncnc2occ(-c3ccc(NC(=O)Nc4cc(C(F)(F)F)ccc4F)cc3)c12	-	-	16µM	-	-	-
CC(C)(C)NC(=O)C(=O)N/N=C/c1cccs1	0	0	0	?	67	37
COc1ccc(-c2nnc(NC(=O)c3ccco3)s2)cc1	0	0	0	?	0	27
COc1cccc(NC(=O)CC(=O)c2ccccc2)c1	0	0	?	?	100.4	58.6
CC(=O)N[C@@H](CSC(=O)[C@]1([C@@H](O)C(C)C)NC(=O)[C@H](C)[C@@H]1O)C(=O)O	-	-	-	-	+	84.7
CCSc1ccc(C(=O)Nc2ccc(-c3nc4ccc(C)cc4s3)cc2)cc1	0	0	?	-	-	-
CSc1nnc(NC(=O)C23CC4CC(CC(C4)C2)C3)s1	-	-	-	-	0	36
O=C(Cc1cccs1)Nc1ccccc1NC(=O)Cc1cccs1	-	0	0	0	0	0
CC(C)c1ccc2oc(-c3ccc(Cl)c(NC(=O)c4cccs4)c3)nc2c1	0	0	0	0	-	-
CC(C)c1ccc(S(=O)(=O)c2cn(CC(=O)Nc3ccc(F)cc3)c3ccccc3c2=O)cc1	0	0	0	0	-	-
O=C1c2ccccc2-c2n[nH]c3cccc1c23	11.2µM!	0	0	?	-	-
COc1ccc(/C=N/Nc2nncn2N)cc1Br	0	?	?	?	-	21.5
O=C(N/N=C/c1c[nH]c2ccccc12)c1cc(-c2ccc(-c3ccccc3)cc2)n[nH]1	-	-	0	?	54	35
CCOC(=O)C1=CN(CCC=C(C)C)C(=O)N(C(C)=O)C1c1ccccc1 (stereo not given)	-	-	-	0	-	-
C=CCNC(=O)[C@H]1C=C(OC)C(=O)C[C@H]2c3ccccc3C[C@]12C	-	-	-	0	-	-
Cc1cc(C)c(NC(=O)C2CCN(c3nnc(C)c4c(C)n(-c5ccccc5)nc34)CC2)c(C)c1	0	0	0	-	-	-
COc1ccc(S(=O)(=O)NCc2ccco2)cc1N(C)S(=O)(=O)c1ccccc1	0	0	0	0	51	33
Cc1ccc(CNc2ncnc3c2cnn3-c2ccccc2)cc1	-	-	0	0	0	0
CCN(CC)c1ccc(NC(=O)c2ccco2)cc1	-	-	?	?	66	23
SMILES	VACV mCherry inh	Vaccinia Venus	Lassa entry inh	MARV entry inh	Shiga toxin inh	Cycloheximide cs
COc1cc(=O)n2c(c1C(=O)NC(C)c1ccco1)CCN(C(=O)c1[nH]c(C)cc1C)CC2 (stereo not given)	0	0	-	-	-	-
COc1ccccc1CNC(=O)c1cnn(-c2ccc(F)cc2F)c1C1CCN(C(=O)OC(C)(C)C)CC1	0	0	?	-	-	-
COc1ccccc1Nc1sc(C(=O)c2ccc3c(c2)OCO3)c(N)c1S(=O)(=O)c1ccccc1	0	0	0	-	-	-
Cc1sc2ncnc(NCC(c3ccccc3)N(C)C)c2c1C (stereo not given)	0	0	0	?	0	0
O=C(Nc1ccc(Nc2ccccc2)cc1)c1cccc(F)c1	-	-	-	-	117	36
Cc1ccc(C(=O)Oc2ccc(N3C(=O)CCC3=O)c(C)c2)cc1	0	0	0	?	0	0
COC(=O)c1c(C)sc(-c2c(-c3cccc(Cl)c3)[nH]c3c2c(=O)[nH]c(=O)n3C)c1O	0	0	0	0	-	-
CCOC(=O)c1ccc2nc(Nc3nc4ccc(F)cc4s3)sc2c1	0	0	0	?	147	150
Cc1ccc(-c2cn3nc(N4CCCC(C(=O)Nc5ccc(F)cc5)C4)sc3n2)cc1 (stereo not given)	0	0	?	-	-	-
CCOC(=O)N(CC)c1ccc(C(O)(C(=O)OCC)C(F)(F)F)cc1 (stereo not given)	0	0	10µM	0	0	0
Cc1ccc(C(=O)NC2CCCCNC2=O)cc1 (stereo not given)	-	-	-	-	94	29
CCCNC(=O)C1CCC(Cn2c(=O)c3sccc3n(CC(=O)N(CC)CC)c2=O)CC1 (stereo not given)	0	0	0	-	-	-
CC(=O)c1sc2nsc(SCCN3CCCC3)c2c1N	0	0	0	?	0	20
Cc1cccc(C(=O)Nc2cccnc2Cl)c1	0	0	0	?	0	12.4
Clc1cccc(N2CCN(c3ncnc4c3nc3n4CCCCC3)CC2)c1	?	0	?	2.82µM	-	-
CCN1CCN(CCNC(=O)c2ccc3c(c2)N(Cc2cccc(Cl)c2)C(=O)c2ccccc2S3=O)CC1 (stereo not given)	0	0	?	?	0	0
COc1ccc(S(=O)(=O)N2CCOC23CCN(C(=O)c2ccccc2OC)CC3)cc1	0	0	0	0	-	-
CCOc1ccccc1CNC(=O)C1CCN(S(=O)(=O)c2ccc3[nH]c(=O)ccc3c2)CC1	0	0	0	-	-	-
CN(CC(=O)N1CCN(Cc2ccccc2)CC1)S(=O)(=O)c1ccc(F)cc1	0	0	0	0	0	0
O=C(Cc1cccs1)NNC(=S)NCc1ccco1	0	0	0	?	0	0
Cc1nc2cc(Cl)c(Cl)cc2nc1C	-	-	0	0	+	48
CNc1nnc(-c2ccc(N(C)C)cc2)s1	?	0	?	?	0	18
CN1c2ccc(Cl)cc2-c2nc(SCC(=O)NCc3ccccc3)ncc2S1(=O)=O	0	0	0	-	-	-
CCOC(=O)c1ccc(N)cc1	0	0	-	-	-	-
Cc1ccc(C(=O)NC2CCCCNC2=O)cc1C (stereo not given)	0	0	0	?	64	38
SMILES	VACV mCherry inh	Vaccinia Venus	Lassa entry inh	MARV entry inh	Shiga toxin inh	Cycloheximide cs
COC(=O)CSc1nc(N)c(C#N)c(-c2ccco2)c1C#N	-	0	0	0	0	0
CCOC(=O)c1c(NC(=O)CSc2cn(CCNC(=O)c3ccc(OC)cc3)c3ccccc23)sc2c1CCC2	0	0	0	?	-	-
CN(C(=O)c1cccc(NC(=O)c2ccccc2)c1)C1CCCCC1	-	-	-	-	0	0
C/C(=N\NS(=O)(=O)c1ccc([N+](=O)[O-])cc1)c1ccc2c(c1)OCO2	0	0	0	0	0	0
O=C1[C@@H]2[C@@H]3C[C@@H]([C@H]4ON=C(c5ccc(Cl)cc5Cl)[C@@H]34)[C@@H]2C(=O)N1C1CCCCC1	0	0	?	?	0	30.9
CC(=O)Nc1ccc(NC(=O)c2cnn(-c3ccccc3)c2C2CCN(C(=O)OC(C)(C)C)CC2)cc1	0	0	0	0	-	-
CCN(CC)CCN(Cc1cc2cc3c(cc2[nH]c1=O)OCCO3)C(=S)NCC(C)C	0	?	?	11.2µM	0	0
CC(C)(C)S(=O)(=O)c1cnc(-c2ccc(Cl)cc2)nc1N	-	-	-	-	47	22
Cc1cc([N+](=O)[O-])ccc1NC(=O)/C=C/c1cccs1	0	0	0	0	59	42
O=C(CNS(=O)(=O)c1ccc2ccccc2c1)OCc1nnc(-c2ccccc2)o1	-	0	0	0	0	31.7
CC(=O)c1ccc(N/N=C2/CCCNC2=O)cc1	0	0	0	?	0	22
